An excerpt weighted towards active compounds, which were near 1.6% of everything screened.
KCNQ2 inh – blocks the rat KCNQ2 potassium channel | AID 2156 | 1.1% of 310,000 active | B-score at 10 µM | O88943 | CHO-K1 KCNQ2, FluxOR thallium flux, 20 min; hits give low values;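 active = fluorescence ratio B-score at most minus 3 library SDs, with starting brightness B-score within 2 library SDs, cut at about -5.5 in these data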
KCNQ2 enhance – potentiators of rat KCNQ2 potassium channel | AID 2239 | CHO-K1 KCNQ2, FluxOR thallium flux fluorescence; hits give high values | B-score at 10 µM | 0.54% of 310,000 active;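 active = fluorescence ratio B-score at least 3 SD of library B-scores, with initial fluorescence B-score within 3 of them, cut at about 5.3 in these data; same plate scores as AID 2156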;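 also: B-score of peak minus minimum over baseline fluorescence ratio after K+ and Tl+ stimulus; positive B-score means potentiation of KCNQ2 with more thallium influx and brighter signal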
Kir21 confirm – confirmation of mouse Kir2.1 potassium channel inhibitors; shares compounds with KCNQ2 enhance; Kir2.1-expressing cells, FluxOR thallium flux fluorescence; hits give low values; Tl flux remaining, % of negative control (hits give low values), % at 10 µM; 41% of 2,300 active; AID 2032;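 active = Primary-screen hit whose thallium flux fell at least 3 control SD below untreated wells in both duplicates, with normal baseline fluorescence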;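 also: 0% = blank wells without stimulus and 100% = stimulated no-compound controls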
Target sequence (P35561 whole entry, looked up): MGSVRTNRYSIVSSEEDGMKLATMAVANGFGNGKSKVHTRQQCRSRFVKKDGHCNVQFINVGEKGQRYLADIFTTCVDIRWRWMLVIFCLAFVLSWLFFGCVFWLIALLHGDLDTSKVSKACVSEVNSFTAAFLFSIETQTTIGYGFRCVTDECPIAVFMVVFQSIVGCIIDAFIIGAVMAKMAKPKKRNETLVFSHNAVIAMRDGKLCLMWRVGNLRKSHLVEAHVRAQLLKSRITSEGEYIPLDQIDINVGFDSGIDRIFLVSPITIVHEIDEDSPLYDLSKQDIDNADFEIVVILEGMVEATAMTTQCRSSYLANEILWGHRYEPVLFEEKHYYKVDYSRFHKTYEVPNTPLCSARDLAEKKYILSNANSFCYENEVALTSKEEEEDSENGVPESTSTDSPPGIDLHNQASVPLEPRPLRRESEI
HEK293 Tl flux – counter-screen for Kir2.1 inhibitors: effect in parental HEK293 cells; FluxOR thallium flux fluorescence; 0% = unstimulated blank wells; shares compounds with KCNQ2 enhance; FluxOR signal as % of negative control (100 = no effect), % at 10 µM; 19% of 2,300 active;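 active = dye signal at least 3 control SD above or below untreated wells in both duplicates, raw fluorescence within 3, either direction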;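 also: percent is based on the flux ratio of peak minus minimum fluorescence over baseline F0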
CHO-K1 ctr – counter-screen for KCNQ2 potentiators: effect in parental CHO-K1 cells; shares compounds with KCNQ2 enhance; FluxOR thallium flux fluorescence; zero = vehicle mean+3SD, 100% = vehicle-minus-blank window; activity increase over 3SD of controls, % at 10 µM; 43% of 1,200 active;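 active = signal rise of at least 3 SD above the untreated control mean, in both duplicate wells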;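 also: counter screen of KCNQ2 potentiator hits so any rise reflects channel-independent effects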
KCNQ1 pot spec – human KCNQ1 counter-target activity of KCNQ2 potentiators; shares compounds with KCNQ2 enhance; activation over 3SD threshold, % at 10 µM; CHO KCNQ1 stable, FluxOR thallium flux fluorescence; beyond 3SD, as % of vehicle-control signal; 28% of 1,200 active;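 active = fluorescence ratio rise of at least 3 SD of vehicle wells above their mean, in both replicate wells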;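 also: 0% = vehicle mean plus 3 SD and 100% = vehicle minus unstimulated blank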
KCNQ2 pot conf – rat KCNQ2 channel potentiator confirmation | shares compounds with KCNQ2 enhance | CHO-KCNQ2 cells, FluxOR thallium flux fluorescence | potentiation, less the hit threshold, % at 10 µM | 68% of 1,200 active | AID 2287;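 active = fluorescence ratio rising 3 SD or more over the vehicle control mean in both replicates, plus primary screen hit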;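 also: peak minus minimum thallium fluorescence divided by baseline after K/Tl stimulus; 0% = vehicle mean plus 3 SD and 100% = vehicle minus unstimulated blank difference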
Kir2-1 sel – mouse Kir2.1 off-target activity of KCNQ2 potentiators. 2% of 1,200 active. HEK293 Kir2.1, FluxOR thallium flux fluorescence. activity over 3SD threshold, % at 10 µM. shares compounds with KCNQ2 enhance;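 active = fluorescence ratio rise of at least 3 SD above the vehicle-control mean, seen in both replicates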;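 also: 0% = vehicle mean plus 3 SD and 100% = vehicle minus no-stimulus blank window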
KCNQ2 W236L MoA – potentiates the retigabine-insensitive rat KCNQ2 W236L mutant channel; shares compounds with KCNQ2 enhance; CHO KCNQ2-W236L, automated patch clamp current; current increase over 3SD of negative controls (%), hits give high values, % at 25 µM; 10% of 940 active;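 active = current increase at least 3 SD of the untreated controls above them in both duplicate recordings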
An asterisk follows results filed as active; i = inactive; / = no result given.

SMILES | KCNQ2 inh | KCNQ2 enhance | Kir21 confirm | HEK293 Tl flux | others
Cc1ccc(C(=O)NNC(=S)NC(=O)c2ccccc2)cc1 | i | 1.1 | i | i
Cc1cc(C)cc(C(=O)NC(CC(N)=O)c2ccc(NCCN3CCCC3)c([N+](=O)[O-])c2)c1 (configuration not stated) | i | 0.67 | / | /
CSc1nnc([C@@H]2CCCN2C(=O)OC(C)(C)C)o1 | i | / | / | /
O=C(NC(=S)Nc1ccccc1)c1cccs1 | i | 4.27 | / | /
C=C(C)CNC(=S)N/N=C1\CCCCc2ccccc21 | i | / | / | /
CCOc1ccc(Cl)cc1CNCCCSc1ncccn1 | i | / | / | /
Cc1ccc2nc(NC(=S)NC(=O)c3ccco3)sc2c1 | i | 12* | i | 228.0%*
Cc1ccc(C2C(C#N)=C(N)N(c3ncn[nH]3)C3=C2C(=O)CC(C)(C)C3)cc1 (configuration not stated) | i | / | / | /
CCOc1cc(C)c(Cl)cc1S(=O)(=O)NCc1ccc2c(c1)OCO2 | i | / | 68.0%* | i
O=[N+]([O-])c1cc(Cl)c(O)c2ncccc12 | i | 5.69* | i | i | CHO-K1 ctr=-18.4;KCNQ1 pot spec=65.7*;KCNQ2 pot conf=-12.2;Kir2-1 sel=-21.3;KCNQ2 W236L MoA=i
O=C(Nc1ccccc1Cl)c1ccc2nc(N3CCOCC3)sc2c1 | i | / | / | /
O=C(O)CCC(=O)N1CCN(c2cccc(Cl)c2)CC1 | i | 0.8 | / | /
Cc1cc(C)c(S(=O)(=O)NCc2ccc3c(c2)OCO3)c(C)c1 | i | / | / | /
O=C(CN(C(=O)c1csnn1)c1ccc(Cl)cc1)NCc1ccc2c(c1)OCO2 | i | 1.56 | / | /
Cc1cc(C)nc(SCCCNCc2ccc(Br)cc2)n1 | i | 0.38 | 45.0%* | i
O=C(CCCC(=O)Nc1ccccc1Br)N/N=C/c1c(F)cccc1Cl | i | 2.06 | / | /
CCN(CC(=O)Nc1c(F)cccc1F)C(=O)CCN1C(=O)c2cccc([N+](=O)[O-])c2C1=O | i | / | / | /
COc1ccc(CCNC(=O)Cc2cccc(C(F)(F)F)c2)cc1OC | i | 0.6 | / | /
Cc1cc(=O)oc2cc(Oc3ccc([N+](=O)[O-])cc3[N+](=O)[O-])ccc12 | i | 0.01 | / | /
Fc1ccc(CN2CCCN(Cc3nc(-c4ccc5c(c4)OCO5)no3)CC2)cc1 | i | / | 44.5%* | i
COc1ccccc1CNC(=O)COC(=O)c1cccc(S(=O)(=O)N2CCCCC2)c1 | i | / | / | /
Cc1cc2ccccn2c1C(=O)c1ccc([N+](=O)[O-])o1 | i | 1.35 | / | /
O=C(NC(c1ccccc1)c1ccccc1)N1CCOCC1 | i | / | / | /
Cc1ccc(S(=O)(=O)NCc2ccccc2)cc1C(=O)N1CCCCC1 | i | 1.65 | / | /
CCOC(=O)c1ccc(NC(=O)NC2CCN(CC(=O)NCc3ccc4c(c3)OCO4)CC2)cc1 | i | 0.25 | / | /
SMILES | KCNQ2 inh | KCNQ2 enhance | Kir21 confirm | HEK293 Tl flux | others
CC/C(=N\NC(=O)c1ccc2c(c1)OCO2)C12CC3CC(CC(C3)C1)C2 | i | / | / | /
CCOC(=O)c1cnc(-c2ccccc2)nc1C(F)(F)F | i | / | / | /
COc1ccc(OC(C)C(=O)NCCC2=CCCCC2)cc1 (configuration not stated) | i | / | 48.0%* | i
CCc1nc(SCC(=O)N2CCCCC2)c2c(=O)n(C)c(=O)n(C)c2n1 | i | 9.12* | i | i | CHO-K1 ctr=-20.7;KCNQ1 pot spec=-20.4;KCNQ2 pot conf=41.9*;Kir2-1 sel=-13.2;KCNQ2 W236L MoA=i
CN(Cc1ccc(F)cc1)C(=O)c1sccc1-c1ccccc1 | i | / | 64.5%* | i
Cc1ccc(C)c(S(=O)(=O)N2CCN(C(=O)CSc3ccccc3)CC2)c1 | i | 0.25 | / | /
CC(=O)Nc1cccc(C(=O)N/N=C/c2c[nH]c3ccccc23)c1 | i | 0.27 | / | /
O=C(NC(c1ccccc1)c1ccccc1)c1cccc(S(=O)(=O)NCc2ccccc2)c1 | i | / | / | /
O=C(NC(=S)N1CCN(c2ccc(Cl)cc2[N+](=O)[O-])CC1)c1ccco1 | i | / | / | /
O=C(CCCCN1CCCCC1)c1ccccc1 | i | 0.54 | / | /
N=c1c2c(ncn1CCCO)Oc1c(ccc3ccccc13)C2c1ccccc1 (configuration not stated) | i | / | / | /
COc1ccccc1N1C(=O)C2C(c3ccc(F)cc3)NN(C(=O)c3ccc(C)cc3)C2C1=O (configuration not stated) | i | / | / | /
CCCN1CCN(CC(O)COC(c2ccc(OC)cc2)c2ccc(OC)cc2)CC1 (configuration not stated) | i | 0.01 | / | /
CC(C)CCN(Cc1ccco1)S(=O)(=O)c1csc(C(N)=O)c1 | i | / | 58.5%* | i
O=C(c1cc([N+](=O)[O-])ccc1Cl)N1CCN(c2ccc(F)cc2)CC1 | i | 0.24 | / | /
CN(C)C(=O)CSc1n[nH]c(=O)n1CCc1ccccc1 | i | 0.4 | / | /
CCC(=O)N(CCC(c1ccco1)C(C)C)Cc1ccccc1 (configuration not stated) | i | / | 50.0%* | 68.5%*
O=C(c1cccc([N+](=O)[O-])c1)N1CCCC(C(=O)N2CCN(c3ccccc3)CC2)C1 (configuration not stated) | i | 1.44 | / | /
N#CCN1C(=O)NC2(CCCc3sccc32)C1=O (configuration not stated) | i | 0.2 | / | /
O=C(O)c1cccc(N2C(=O)CSC2c2ccccc2)c1 (configuration not stated) | i | 0.21 | / | /
CCOC(=S)NC(=O)c1sc2ccccc2c1Cl | i | 21.5* | i | 355.5%* | CHO-K1 ctr=-2.0;KCNQ1 pot spec=-5.5;KCNQ2 pot conf=61.8*;Kir2-1 sel=-37.1;KCNQ2 W236L MoA=i
COc1cc(OC)cc(C(=O)Nc2nc(CC(=O)NCc3ccc(F)cc3)cs2)c1 | i | / | / | /
CC(C)(C)OC(=O)N1CCC[C@H]1c1nnc(SCc2ccc(Cl)cc2)o1 | i | / | 52.0%* | 68.5%*
O=C(NN=C(Cc1ccccc1)Cc1ccccc1)c1ccccc1O | i | 1.4 | / | /
Cc1ccccc1C(=O)c1cccn1CC(=O)NCC(C)c1ccccc1 (configuration not stated) | i | 0.69 | 65.5%* | i
O=C(NS(=O)(=O)Oc1ccc(Cl)cc1)OC[C@@H]1CCCN2CCCC[C@H]12 | i | 0.58 | / | /
Fc1ccc(CNC(=S)NC2CCCCCC2)cc1 | i | / | / | /

Screens: PubChem BioAssay, Johns Hopkins Ion Channel Center
